# The list is not random: actives were taken first. Their share in the collection is about 13%.
# GBA mod: modulators of human glucocerebrosidase | P04062 | purified enzyme, resorufin glucoside fluorescence (screen aimed at inhibitors), 20 min | 48,000 tested, 1.1% active | Potency, µM; in the data active = potency below about 15 µM; inconclusive = mostly about 16 µM to 33 µM;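 also: potency is read from the fitted curve at half-maximal effect; the screen sought inhibitors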
# Target sequence (P04062 whole entry, looked up): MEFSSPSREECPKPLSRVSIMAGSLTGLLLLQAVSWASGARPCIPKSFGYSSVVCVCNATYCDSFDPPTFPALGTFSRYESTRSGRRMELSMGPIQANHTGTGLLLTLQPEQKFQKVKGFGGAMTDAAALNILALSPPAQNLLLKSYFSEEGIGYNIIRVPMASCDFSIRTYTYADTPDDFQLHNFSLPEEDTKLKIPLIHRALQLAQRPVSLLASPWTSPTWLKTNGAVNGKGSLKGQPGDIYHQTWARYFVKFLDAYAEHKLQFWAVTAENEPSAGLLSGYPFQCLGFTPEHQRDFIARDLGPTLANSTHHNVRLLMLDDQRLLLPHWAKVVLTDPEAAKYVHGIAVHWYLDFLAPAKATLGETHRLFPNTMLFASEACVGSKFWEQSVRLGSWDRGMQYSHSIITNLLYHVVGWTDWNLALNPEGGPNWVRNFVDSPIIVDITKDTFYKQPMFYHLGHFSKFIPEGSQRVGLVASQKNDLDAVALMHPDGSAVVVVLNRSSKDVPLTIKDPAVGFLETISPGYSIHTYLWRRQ
#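 Compounds titrated against 0.2 nM normal enzyme, 30 uM resorufin beta-D-glucopyranoside substrate, citrate/phosphate buffer with taurocholate and tween-20, pH 5.9. Reaction ran 20 min at room temperature; fluorescence (Ex 548/Em 600) gave AC50.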
# HSD17B inhib: HSD17B dehydrogenase inhibition; Q99714; AID 893; 75,000 tested, 7.6% active; recombinant HSD17B10, NADH fluorescence kinetic; Potency, µM (top dose mostly 57.1 µM), for the others: at the top dose activity change, negative = inhibition, usual class: inhibitors;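 also: the protocol describes HADH2 (HSD17B10) and not the HSD17B4 of the title; potency is read from the fitted curve at half-maximal effect; % is scaled to controls: 0 for no effect and ±100 for the full control effect; nearly all actives have a fitted effect of over 70% in size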
#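 Activity followed as NADH fluorescence increase (ex 360, em 450 nm) every 30 seconds for 4 min, using final 90 uM beta-hydroxybutyryl CoA and 1 mM NAD+. Recombinant His-tagged enzyme, 20 nM, pH 9.0 Tris buffer, 15 min compound preincubation.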
# HADH2 inhib: inhibitors of human HADH2 dehydrogenase; Q99714; recombinant HADH2, NADH fluorescence, beta-hydroxybutyryl-CoA; Potency, µM (titrated, usually from 57.1 µM), for inactives: top-dose activity change, negative = inhibition, usual class: inhibitors; 73,000 tested, 3.4% active; AID 886; also: potency is read from the fitted curve at half-maximal effect; % is scaled to controls: 0 for no effect and ±100 for the full control effect; nearly all actives have a fitted effect of over 60% in size
#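 E. coli-expressed His-tagged HADH2 tested at 20 nM in alkaline Tris buffer (pH 9.0); oxidation of 90 uM beta-hydroxybutyryl-CoA with 1 mM NAD+ tracked fluorimetrically for 4 min.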
# AID923: qHTS Assay for Allosteric/Competitive Inhibitors of Caspase-1: Spectroscopic Profiling in AFC Spectral Region | compound fluorescence, AFC spectral region (405/520 nm) | Potency, µM (doses to about 57.5 µM), inactives show at the top dose fluorescence increase, most hits filed as activators | 75,000 tested, 1.1% active; also: potency is read from the fitted curve at half-maximal effect; 0% is about no effect
#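 Compound autofluorescence profiled at 405 nm ex/520 nm em during kinetic caspase 1 run (50 nM enzyme, 5 uM Ac-WEHD-AFC, HEPES pH 7.5, 10 mM DTT). Titration up to 57 uM; baseline from regression intercept, normalized to AFC standard curve.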
# A350 fluor: compound fluoresces in the Alexa 350 spectral region; Compound autofluorescence, 340/450 nm, Alexa 350 dye-equivalents; active compounds read high; max dye-equivalent concentration, M; 59,000 tested, 11% active; AID 590; in the data active = max dye-equivalent concentration above about 10 nM; inconclusive = mostly about 1.1 nM to 9.6 nM
# 4-MU autofl: compounds fluorescent in 4-MU spectral region; compound autofluorescence, 340/450 nm, 4-MU equivalents; active compounds read high; max dye-equivalent concentration, M; 59,000 tested, 11% active; in the data active = max dye-equivalent concentration above about 10 nM; inconclusive = mostly about 1.1 nM to 9.6 nM
#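 Compounds in 100 mM Tris, pH 8.0, incubated 15 min at room temperature, then fluorescence read at 340 nm excitation/450 nm emission. Signal converted to 4-MU dye-equivalent concentration using an on-plate six-point 4-MU standard curve.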
# * hit, by the source's call; i = inactive; ? = inconclusive; · = no result given; [ ] = remark or other dose. Unless noted, calls follow the shape of the dose curve; as a rule, active = well fitted curve in the direction sought with a large enough effect; inconclusive = small, poorly fitted or top-dose-only effect, or another doubt; inactive = no such curve, though single readings can be large; an effect the other way counts as inactive or inconclusive.
SMILES,GBA mod,HSD17B inhib,HADH2 inhib,AID923,A350 fluor,4-MU autofl
c1csc(CNc2ncnc3ccc(-c4ccoc4)cc23)c1,·,?,-10.4%,0.0%,i,i
C=C(Br)CN(C)CC(=C)Br,·,2.3%[11.4 µM],17.0%[11.4 µM],2.0%[11.5 µM],i,i
Cc1cc(C)n2c3c(c(C#N)c2n1)CC(C)(C)OC3,·,·,·,·,9.44e-08M*,7.95e-08M*
O=C(c1cccc(F)c1)N1CCC2(CCCN(Cc3ccccc3)C2)CC1,·,5.7%,-3.0%,-0.1%,i,i
CCOC(=O)C1C(C#N)=C(N)OC(C)=C1c1ccncc1 (stereo not given),>76.9,-0.3%,-2.1%,0.1%,1.23e-08M*,?
Cc1cc(C)c2c(n1)nn1c(N3CCN(c4ccccn4)CC3)cc(C)nc21,>76.9,?,11.3%,3.2%,1.93e-07M*,2.3e-07M*
CCc1ccc2[nH]c(=O)c(CN(CCCN3CCOCC3)C(=O)Nc3cccc(Cl)c3)cc2c1,?,0.9%,-5.2%,2.6%,i,i
C=CCNc1ncnc2c1[nH]c1ccc(C)cc12,?,31.6µM*,-3.4%,-3.1%,2.77e-08M*,2.05e-08M*
CC(C)Cc1nc(N2CCN(C(=O)C(C)C)CC2)c(C#N)c2c1CCC2,·,·,·,·,6.15e-08M*,5.37e-08M*
c1ccc(CNc2ncnc3c2cnn3-c2ccccc2)cc1,?,?,?,-0.9%,i,i
CC(C)Cc1nc(N2CCCCC2)c(C#N)c2c1CCC2,·,·,·,·,5.1e-08M*,4.7e-08M*
O=[n+]1cc(-c2cc3ccccc3o2)n([O-])c2c1CCCC2,>76.9,?,12.5%,11.2%,5.78e-08M*,4.78e-08M*
CCOC(=O)c1c(C)nc(-c2ccccc2)nc1N,>76.9,-9.0%,351.6%,0.2%,2.48e-08M*,2.48e-08M*
COc1ccc(NC(=O)c2c(C)cc(=O)oc2C)c(OC)c1,·,·,·,·,1.34e-07M*,1.13e-07M*
COc1ccc(-n2c(=O)c(-c3cc(F)cc(F)c3)nc3cncnc32)cc1,·,12.2%,-5.4%,2.7%,i,i
COc1ccc(C2(O)CCN(CC(=O)Nc3nccs3)CC2)c(OC)c1,>76.9,12.1%,8.3%,0.8%,i,i
CCOC(=O)N1CCC(Nc2cc(C)nc3c(-c4ccccc4OC)c(C)nn23)CC1,·,-7.0%,-2.7%,2.8%,·,·
CCn1c(CSc2nc(C)cc(C)n2)nnc1SCC(=O)Nc1ccccc1,>76.9,6.7%,3.2%,1.5%,1.71e-08M*,1.45e-08M*
Cc1cc(N2CCN(C)CC2)nc2ccc(NC(=O)c3ccc(Br)o3)cc12,2.25*,-5.2%,-8.5%,1.1%,?,?
CCN(C(=O)COc1cc(=O)n(C)c2ccccc12)c1cccc(Cl)c1,>76.9,-3.5%,4.9%,-0.6%,i,i
Cc1noc(C)c1COC(=O)CCCc1c[nH]c2ccccc12,>76.9,-24.3%,-0.3%,1.3%,i,i
NC(=O)CSc1nc(-c2ccccc2Cl)ns1,>76.9,4.9%,1.3%,2.9%,i,i
COC(=O)[C@@]1(Cc2ccccc2)[C@H]2c3cc(C(=O)N(C)C)n(C[C@H](O)CO)c3C[C@H]2CN1C(=O)c1ccccc1,·,2.1%,5.1%,0.0%,·,·
CN1CC[C@@]2(CCCN(C(=O)c3cccn3C)C2)C1,·,6.1%,-0.5%,2.8%,i,i
CCOc1ccc2[nH]c(=O)c(CN(Cc3ccc(F)cc3)C(=O)N3CCCC3)cc2c1,?,31.6µM*,-15.0%,3.4%,2.04e-07M*,1.61e-07M*
N#Cc1c(N2CCCCC2)nc(N2CCCCC2)c2c1CCN(Cc1ccccc1)C2,·,·,·,·,2.07e-07M*,1.85e-07M*
CN1CCc2cc(Cl)c(O)cc2[C@H](c2ccccc2)C1,·,3.2%,?,-0.3%,i,i
